# About 83,000 compounds went through this panel and 20% of them were active in at least one assay; those are over-represented in the sample as a whole.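 Note: values are percent growth. 100 is the growth of untreated cells, values between 100 and 0 indicate rising inhibition; between -100 and 0 indicates cell death.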 A number with no mark means an inactive call. Activity calls are given as the source filed them. The calls were made as follows: active = growth percent below 10; inactive = the rest.
# Test system: HL-60(TB) leukemia
# Assay: NCI-60 one-dose screen, 48 h (100 = growth as untreated, 0 = no growth, -100 = all killed)
# Details: 10 µM unless noted
row,SMILES,growth
1,CCN(CC)c1ccnc(CNCCSC(c2ccccc2)(c2ccccc2)c2ccc(OC)cc2)c1,-34.3% (active)
2,COc1ccc2[nH]c(=O)c(CSc3ccccc3Nc3nccc(-c4ccc5c(c4)OCO5)n3)cc2c1,74%
3,Cc1ccc(C(C(=O)NC2CCCCC2)N(Cc2ccccc2Cl)C(=O)c2ccc(CN3CCOCC3)o2)o1 (centres undefined),84.6%
4,C/C(=N\N=C1/C(=O)Nc2ccc(Cl)cc21)c1ccc2c(c1)Nc1ccccc1S2,8.43% (active)
